High-throughput results: PubChem, Buhrlage Lab, Dana-Farber Cancer Institute and Novartis Institutes for BioMedical Research (Cambridge, Mass)
Only some compounds are listed: those with a hit (about 12% of all), similar ones and a draw of the others.
OTUD3 inh: inhibitors of human OTUD3 deubiquitinase | OTU domain-containing protein 3 (Homo sapiens), Q5T2D3 | purified OTUD3, Ub-rhodamine fluorescence, 2 h | inhibition, % at 25 µM | 47,000 tested, 0.7% active
USP30 block: inhibitors of human USP30 deubiquitinase; inhibition, % at 25 µM; AID 1645860, 2021; Ubiquitin carboxyl-terminal hydrolase 30 (Homo sapiens), Q70CQ3; 47,000 tested, 5.3% active; purified USP30, Ub-rhodamine cleavage fluorescence
Target sequence (Q70CQ3 whole entry, looked up): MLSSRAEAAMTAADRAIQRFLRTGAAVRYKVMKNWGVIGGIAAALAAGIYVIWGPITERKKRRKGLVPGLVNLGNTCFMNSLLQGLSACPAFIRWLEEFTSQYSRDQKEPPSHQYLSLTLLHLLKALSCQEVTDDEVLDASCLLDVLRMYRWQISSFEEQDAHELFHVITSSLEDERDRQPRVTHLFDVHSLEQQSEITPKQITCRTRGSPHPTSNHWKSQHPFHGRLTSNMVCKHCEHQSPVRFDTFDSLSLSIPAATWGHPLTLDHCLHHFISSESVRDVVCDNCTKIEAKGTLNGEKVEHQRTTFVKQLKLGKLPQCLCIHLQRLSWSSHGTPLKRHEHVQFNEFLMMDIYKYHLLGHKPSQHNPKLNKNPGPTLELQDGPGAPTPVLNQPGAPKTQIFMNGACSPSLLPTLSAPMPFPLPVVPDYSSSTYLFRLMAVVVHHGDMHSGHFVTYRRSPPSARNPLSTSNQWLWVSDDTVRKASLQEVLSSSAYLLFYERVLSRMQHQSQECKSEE
USP28 inh: inhibitors of human USP28 deubiquitinase; purified USP28, Ub-rhodamine cleavage fluorescence, 30 min; inhibition, % at 25 µM; 47,000 tested, 3% active; Ubiquitin carboxyl-terminal hydrolase 28 (Homo sapiens), Q96RU2; AID 1645857, 2021
USP17 block: inhibitors of human USP17 deubiquitinase. inhibition, % at 50 µM. purified USP17, Ub-rhodamine cleavage fluorescence, 3 h. 47,000 tested, 6.5% active
An asterisk follows results filed as active; . = not tested or not shown. No stated cut-off is given here; in the data, active means inhibition above about 30%; inactive means the rest.

SMILES	OTUD3 inh	USP30 block	USP28 inh	USP17 block
Cc1ccccc1NC(=O)Cn1ccc2ccn(Cc3ccccc3)c2c1=O	-17	-62	-24	-4
COc1ccc(CNc2nccn(-c3ccc4c(c3)OCO4)c2=O)cc1	-4	1	-4	-7
O=C1CSCC(=O)N1c1ccc2c(c1)OCO2	-2	-4	5	.
COc1ccc(Cl)cc1C(=O)Nc1cc(C)cc(C)n1	-9	9	-15	46*
COc1ccccc1CC(=O)Nc1cnc(-c2ccccc2)nc1	0	-6	-2	-13
COc1ccc(Cn2nnc(-c3cccc(Cl)c3)n2)cc1F	1	-11	35*	1
NC(=O)c1ccccc1NC(=O)COc1ccc2c(c1)oc(=O)c1ccccc12	0	-1	-16	-4
O=C(Nc1ccc2c(c1)OCO2)c1ccc2noc(-c3ccc(Cl)cc3)c2c1	10	10	17	38*
O=C(Cn1cnc(-c2ccccc2)cc1=O)Nc1ccc(Oc2ccccc2)cc1	14	22	7	15
O=C(Nc1ccccc1)c1ccc(-c2ccc(N3CCCC3)nn2)cc1	13	39*	22	22
O=C(NCc1nc(-c2ccc(S(=O)(=O)N3CCCC3)cc2)no1)c1ccccc1	0	8	-5	-5
Cc1cccc(N(C)C(=O)C(C)n2cnc3onc(C)c3c2=O)c1 (stereo unspecified)	17	17	3	19
c1ccc(-c2nnc3n2-c2ccccc2SC3)cc1	10	31*	15	17
COc1cc(NC(=O)Cc2ccccc2)ccc1NC(=O)c1cc2ccccc2o1	11	41*	22	70*
CC(Cc1ccco1)NC(=O)c1cccc(NC(=O)c2nnc(C3CC3)s2)c1 (stereo unspecified)	2	-3	0	31*
CN(C)[C@@H]1[C@@H](O)[C@H](Oc2cccc(F)c2)C[C@H]1NC(=O)C1CCOCC1	1	1	0	2
CC(C)(C)S(=O)(=O)Cc1nc(-c2ccc(C#N)cc2)cs1	-1	3	-6	.
Cc1nc(-c2noc(-c3ccncc3)n2)cn1CC(=O)N1CCN(c2ccc(F)cc2)CC1	3	62*	1	0
COc1ccc(NC(=O)CN2C(=O)c3ccccc3Sc3ccc(C(=O)N4CCCC4)cc32)cc1OC	16	24	14	55*
COc1ccc(OC)c(C(=O)CSc2nc3nc(C)c(Br)cc3[nH]2)c1	15	-20	0	50*
C#CCNC(=O)CC[C@H]1CNC(=O)[C@@H]2[C@@H](CCN2CC2CC2)N1C	1	-12	8	-18
Cn1nc(-c2nc(-c3ccccc3)no2)c2c1CCN(C(=O)C1CC1)C2	13	68*	12	42*
CC(C)(C)c1cc(C(=O)N2CCCC(O)(CN3CCC(F)(F)CC3)CC2)n[nH]1 (stereo unspecified)	6	23	2	3
CN(C)c1ccc(C2CC(c3c(O)n(C)c(=O)[nH]c3=O)=Nc3ccccc3S2)cc1 (stereo unspecified)	15	24	51*	65*
COc1ccc(CNc2nn3c(-c4cncc(OC)c4)cnc3s2)cc1	0	100*	48*	-1
SMILES	OTUD3 inh	USP30 block	USP28 inh	USP17 block
COc1ccccc1CC(=O)Nc1nc2ccccc2[nH]1	-2	15	3	60*
Cc1ccccc1NC(=O)Nc1ccccc1OCc1cc(=O)n2cccc(C)c2n1	40*	43*	28	47*
CC(C)C(=O)N1Cc2ccccc2CC2(CCN(C)CC2)C1	4	8	4	-5
COc1cccc(NC(=O)c2cnc3c(c2)c(=O)n(C)c(=O)n3C)c1	19	71*	41*	22
Cc1cccc(NC(=O)CN2C(=O)CC(c3ccccc3)=Nc3ccccc32)c1C	9	34*	0	16
O=C(NC1CCCC1)c1ccc2noc(-c3ccc(Cl)cc3)c2c1	-6	-36	-11	39*
COc1ccc(CCNC(=O)COc2ncnc3oc(C)c(C)c23)cc1OC	7	-10	57*	-2
CC(C)NC(=O)N1CCN(C(=O)c2ccccc2)CC2(CC(=O)N(C)C2)C1 (stereo unspecified)	14	22	15	10
CC(C)(C)c1ccc(C(=O)Nc2ccc(Cn3cncn3)cc2)cc1	-4	3	56*	3
Cc1ccc(C)c(N(C(C)C(=O)NCc2ccncc2)S(C)(=O)=O)c1 (stereo unspecified)	8	35*	17	35*
NC(=O)N1CCCCCC1C1CCN(c2ncnc3ccccc23)CC1 (stereo unspecified)	7	1	-1	-2
CCN1C[C@H]2CCN(C(=O)c3cc(C)on3)CC[C@H]2S1(=O)=O	-1	8	-10	-4
CCN(c1ccc(NC(=O)CN2C(=O)NC3(CCCCC3)C2=O)cc1)C(C)C	-1	4	0	0
Cc1ccc(Nc2nc(N3CCN(CCO)CC3)nc3nccnc23)cc1Cl	1	-94	-6	-5
O=C(COc1cccc(C(=O)NCc2ccccc2)c1)Nc1ccc(Oc2ccccc2)cc1	40*	56*	20	40*
O=C1Cc2ccccc2C(=O)N1c1ccc2c(c1)OCO2	14	-52	36*	66*
CSCCC(NC(=O)COc1ccc(Cl)cc1)c1nc2ccccc2[nH]1 (stereo unspecified)	-22	-106	-26	.
Cn1c2ccccc2c(=O)c2c(=O)n(Cc3ccccc3)c(-c3ccc(C(C)(C)C)cc3)nc21	-7	2	-7	50*
Cc1ccc2[nH]c3c(=O)n(CCN4CCCC4)cnc3c2c1	11	5	13	5
O=C(CCc1ccc2c(c1)CCO2)Nc1cccnc1	-6	-1	3	-6
COc1ccc2c(c1)OC1(CCN(C(=O)c3cc4cc(C)cc(C)c4n3C)CC1)CC2=O	-50	-143	-70	-41
COc1ccc(-c2nc3[nH]c(=O)cc(NC(=O)C4CCCO4)n3n2)cc1 (stereo unspecified)	6	0	1	1
O=S(=O)(Nc1ccc(Oc2ccccc2)cc1)c1ccccc1	24	64*	60*	70*
Cc1ccc(C)c(NC(=O)CCc2nc(CSc3nc4ccccc4o3)no2)c1	39*	52*	20	15
